Composite z-score data for 35 compounds are collected here from PubChem BioAssay.

One assay concerns Lefty1. In words: Lefty1 binders on small-molecule microarrays, primary screen, biochemical, small-molecule microarray, 635/667 nm fluorescence (AID 1139). As to conditions: small-molecule microarray binding, fluorescence 635/667; higher = more signal.
In turn, `NCCCCCNC(=O)[C@H]1C[C@H]2C(=O)N3CCC[C@H]3C(=O)N2[C@H]1c1ccc(O)cc1` had a composite z-score of 1.1.
For the compound `C=CCC(OC(C)=O)[C@@H]1[C@@H](N(Cc2ccc(-c3ccccc3)cc2)C(=O)Cc2ccc(F)cc2)c2cc(OCCCO)ccc2N1C(=O)c1ccc2ccccc2c1` (stereo partly drawn), the composite z-score was found to be 0.125.
The same measure, in the same setting: in the case of `CCOc1ccc(N2C(=O)CSC2c2cccc([N+](=O)[O-])c2)cc1` (stereo not drawn) it was -0.157.
Regarding `C=C(CCCC)/C(=C/C[C@H](OC(C)=O)c1ccccc1OCCO)c1cnc2ccccc2c1`, the composite z-score was determined as 0.861.
The same measure, in the same setting: the result for `C=CC[C@]1(C(N)=O)COC(c2ccc(OCCCO)cc2)=N1` reads 0.863.
`COCCOC(=O)N1C(=O)[C@@]2(c3cc(C#CC4=CCCCC4)ccc31)[C@H](C(N)=O)[C@H]1C(=O)O[C@H](c3ccccc3)[C@H](c3ccccc3)N1[C@@H]2c1ccc(O)cc1` registered a composite z-score of 0.553.
In turn, `O=C1O[C@@H](c2ccccc2)[C@@H](c2ccccc2)N2[C@@H](c3ccc(OCCO)cc3)[C@]3(C(=O)Nc4ccc(C#CC5=CCCCC5)cc43)[C@@H](C(=O)N3CCCCCCC3)[C@H]12` yielded a composite z-score of 1.55.
The compound `COc1ccc([Si](C)(C)[C@@H]2[C@@H](CCn3cc([C@H](O)c4ccccc4)nn3)O[C@]3(C(=O)N(Cc4cccc(N5CCC5=O)c4)c4ccccc43)[C@H]2C)cc1` yielded a composite z-score of 0.0197.

For the next assay, the system named is wheat germ agglutinin (Triticum aestivum), Alexa647-labelled. The assay can be described thus: wheat germ agglutinin binders on compound microarrays, profiling panel, artefact control for SMM control-protein annotation, biochemical, small-molecule microarray, 635/667 nm fluorescence (AID 1140).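 Also: score merges 667 nm feature emission with signal to noise over triplicate slides.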 As to conditions: WGA-A647 binding, 635 nm fluorescence, higher = more signal.
`COc1ccc([Si](C)(C)[C@@H]2[C@@H](CCO)O[C@]3(C(=O)N(Cc4cccc(N5CCOC5=O)c4)c4ccccc43)[C@H]2C)cc1` displayed a composite z-score of 1.08.
With `COCCOC(=O)N1C(=O)[C@@]2(c3ccccc31)[C@H](C(N)=O)[C@H]1C(=O)O[C@H](c3ccccc3)[C@H](c3ccccc3)N1[C@@H]2c1ccc(O)cc1`, the composite z-score was 0.839.
Compound `O=C1C[C@@](C(=O)NCc2ccccc2)(c2ccc([N+](=O)[O-])cc2)[C@@H](c2ccc(CO)cc2)N1CC12CC3CC(CC(C3)C1)C2` registered a composite z-score of 0.162.
Turning to `COCC(=C=CC[C@H](O)c1cccc(OCCO)c1)CCO`, the composite z-score was -0.262.
Consider `COCCCNC(=O)[C@@]1(Cc2ccccc2CN=[N+]=[N-])N=C(c2ccc(OCCCO)cc2)O[C@H]1c1ccccc1CN=[N+]=[N-]`, for which the composite z-score was determined as 0.28.
With `COC(=O)[C@]1(Cc2ccccc2)N=C(c2ccc(OCCCO)cc2)O[C@@H]1c1ccccc1N=[N+]=[N-]`, the composite z-score was found to be 0.464.
Consider `COC(=O)[C@@]1(Cc2ccc(F)cc2)[C@H]2c3cc(C(=O)N(C)C)n(Cc4ccc(C)o4)c3C[C@H]2CN1C(=O)c1ccccc1`, for which the composite z-score came out at 0.319.
`CC(C)=CCCC(C)=CC(O)C1C=CC2C(=O)N(c3ccccc3)C(=O)C2N1Nc1ccc(C(C)C)cc1` (stereo not drawn) registered a composite z-score of 1.03.
Same read-out and setting: in the case of `COc1ccccc1CN1C(=O)c2ccccc2[C@@H](C(=O)NCc2ccccc2)[C@@H]1c1ccc(CO)cc1` it was 0.397; in that of `CC#CC(=O)Oc1ccc(Br)cc1C=CC(=O)OCC`, 0.665; in that of `O=C(NC1CC1)[C@@H]1c2ccccc2C(=O)N(C2Cc3ccccc3C2)[C@H]1c1ccc(CO)cc1`, 0.0895.
In turn, `COCCCNC(=O)[C@@H]1c2ccccc2C(=O)N(Cc2ccccc2OC)[C@H]1c1ccc(CO)cc1` had a composite z-score of 0.701.
`O=C(O)[C@H](Cc1ccccc1)n1cc(-c2ccccc2)nn1` displayed a composite z-score of 0.651.
As for `C=CC[C@]1(C(=O)NCc2ccccc2)N=C(c2ccc(OCCCO)cc2)O[C@H]1c1ccccc1CN=[N+]=[N-]`, the composite z-score is 0.666.
The compound `CN1C(=O)C2C=CC(C(O)c3ccc(F)cc3)N(N(c3ccccc3)c3ccccc3)C2C1=O` (stereo not drawn) had a composite z-score of 0.296.
`C=CCC(OC(C)=O)[C@@H]1[C@@H](N(Cc2ccc(-c3cccc(C(F)(F)F)c3)o2)C(=O)Cc2ccc(OC)cc2)c2cc(OCCCO)ccc2N1C(=O)c1ccc2ccccc2c1` (stereo partly drawn): the composite z-score was -0.145.
Take `CN(C)CCCCCCNC(=O)[C@@H]1C[C@@H]2C(=O)N[C@@H](CCCC[N+](C)(C)C)C(=O)N2[C@@H]1c1ccc(O)cc1`: the composite z-score is 0.427.
On to `CC(C)CNC(=O)[C@@]1(Cc2ccccc2I)c2ccccc2C(=O)N(Cc2ccccc2C(F)(F)F)[C@H]1c1ccc(CO)cc1`, for which the composite z-score came to 0.34.
`C=CC[C@]1(C(N)=O)N=C(c2ccc(OCCCO)cc2)O[C@H]1c1ccccc1` registered a composite z-score of 0.417.
Compound `COCCCNC(=O)[C@@]1(Sc2ccc(C)cc2)CC(=O)N(Cc2ccccc2Cl)[C@@H]1c1ccc(CO)cc1` came in with a composite z-score of 0.966.
Consider `CCCC=C(CCC)[C@@H](NC(=O)OCC(C)C)c1ccccc1`, for which the composite z-score worked out at 0.126.
The compound `OCC1C=C(/C=C/c2ccccc2)CN1Cc1ccccc1Br` (stereo not drawn) came in with a composite z-score of 0.94.
Still for that read-out and setting: in the case of `CN1C(=O)C2C=CC(C(O)C=Cc3ccc([N+](=O)[O-])cc3)N(Nc3ccccc3)C2C1=O` (stereo not drawn) it was 0.289; in that of `COC(=O)[C@@]1(Cc2ccccc2)[C@H]2c3cc(C(=O)N4CCCC4)n(Cc4ccc(O)c(OC)c4)c3C[C@H]2CN1C(=O)c1ccccc1`, 0.504.
On the same count and under the same terms, in the case of `CN(C)CCCCCCNC(=O)[C@@H]1C[C@@H]2C(=O)N3CCC[C@H]3C(=O)N2[C@@H]1c1ccc(O)cc1` it was 0.758; in that of `C[N+](C)(C)CCCC[C@@H]1NC(=O)[C@H]2C[C@@H](C(=O)NCCCCCCNC(=O)CS)[C@@H](c3ccc(O)cc3)N2C1=O`, -1.07; in that of `COC(=O)C(CC#Cc1ccc2c(c1)[C@]1(C(=O)N2)[C@H](c2ccccc2OCCO)N2[C@H](c3ccccc3)[C@H](c3ccccc3)OC(=O)[C@H]2[C@@H]1C(=O)O)C(=O)OC`, 0.702.
Consider `NCCCCCNC(=O)[C@H]1C[C@H]2C(=O)N3CCC[C@H]3C(=O)N2[C@H]1c1ccc(O)cc1`, for which the composite z-score came to 0.781.
In turn, `C=CCC(OC(C)=O)[C@@H]1[C@@H](N(Cc2ccc(-c3ccccc3)cc2)C(=O)Cc2ccc(F)cc2)c2cc(OCCCO)ccc2N1C(=O)c1ccc2ccccc2c1` (stereo partly drawn) came in with a composite z-score of -0.117.
Same read-out and setting: in the case of `CCOc1ccc(N2C(=O)CSC2c2cccc([N+](=O)[O-])c2)cc1` (stereo not drawn) it was 1.09.
`C=C(CCCC)/C(=C/C[C@H](OC(C)=O)c1ccccc1OCCO)c1cnc2ccccc2c1` had a composite z-score of 0.664.
On the same count and under the same terms, in the case of `C=CC[C@]1(C(N)=O)COC(c2ccc(OCCCO)cc2)=N1` it was 0.493; in that of `COCCOC(=O)N1C(=O)[C@@]2(c3cc(C#CC4=CCCCC4)ccc31)[C@H](C(N)=O)[C@H]1C(=O)O[C@H](c3ccccc3)[C@H](c3ccccc3)N1[C@@H]2c1ccc(O)cc1`, 0.686.
For the compound `O=C1O[C@@H](c2ccccc2)[C@@H](c2ccccc2)N2[C@@H](c3ccc(OCCO)cc3)[C@]3(C(=O)Nc4ccc(C#CC5=CCCCC5)cc43)[C@@H](C(=O)N3CCCCCCC3)[C@H]12`, the composite z-score is 1.46.
With `COc1ccc([Si](C)(C)[C@@H]2[C@@H](CCn3cc([C@H](O)c4ccccc4)nn3)O[C@]3(C(=O)N(Cc4cccc(N5CCC5=O)c4)c4ccccc43)[C@H]2C)cc1`, the composite z-score came out at 0.187.
